This is part of a sample that, as a whole, favours compounds with a hit. Of some 83,000 tested, about 20% had one in any assay.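 The endpoint reported here, percent growth, reads 100 for growth as untreated, 0 for no net growth and -100 for all cells dead.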 Values without a mark were called inactive. The source made the active and inactive calls. The calls were made as follows: active = growth percent below 10; inactive = the rest.

Among the test systems are NCI-H226 lung; NCI-H322M lung; HOP-62 NSCLC; NCI-H460 lung; HOP-92 NSCLC; A549/ATCC NSCLC; 786-0 renal; COLO 205 colon; DU-145 prostate; K-562 leukemia; MALME-3M melanoma; MDA-MB-231 breast; RXF 393 renal; SF-268 CNS; SF-295 CNS; SF-539 CNS; UACC-257 melanoma; M14 melanoma; HCT-15 colon; NCI-H522 lung.
Common to all, as to assay: NCI-60 one-dose screen, 48 h (100 = growth as untreated, 0 = no growth, -100 = all killed)
Details in all cases: 10 µM unless noted

As for `COc1cc(-c2nc3ccc(-c4nnc(SCC(=O)Nc5ccc(C(=O)/C=C/c6ccc(Cl)cc6)cc5)o4)cc3[nH]2)cc(OC)c1OC`, the growth was 91.7% with NCI-H226 lung; 96.2% in the assay with NCI-H322M lung; 101% in the assay with HOP-62 NSCLC; 105% in the assay on NCI-H460 lung; 82.2% in the assay on HOP-92 NSCLC; 101% in the assay with A549/ATCC NSCLC. Further, the growth in the assay with 786-0 renal is 90.8%; in the assay on COLO 205 colon, 108%; in the assay with DU-145 prostate, 104%; in the assay with K-562 leukemia it was 83.8%; in the assay on MALME-3M melanoma it was 101%; in the assay on MDA-MB-231 breast, 91.6%. Further, the growth with RXF 393 renal is 112%; with SF-268 CNS it was 99.2%; in the assay with SF-295 CNS it was 97.7%; in the assay on SF-539 CNS, 74.7%; in the assay with UACC-257 melanoma, 112%; with M14 melanoma it was 105%. In addition, the growth in the assay on HCT-15 colon was 86.9%.

Consider `N#Cc1ccc(C(=O)CSc2nc(Nc3ccc(S(N)(=O)=O)cc3)c3ccccc3n2)cc1`, for which the growth was 105% in the assay with NCI-H226 lung; 107% with NCI-H322M lung; 99.2% with HOP-62 NSCLC; 111% in the assay on NCI-H460 lung; 111% in the assay on HOP-92 NSCLC; 108% in the assay on A549/ATCC NSCLC. Moreover, the growth was 105% with 786-0 renal; 117% in the assay with COLO 205 colon; 107% in the assay with DU-145 prostate; 105% in the assay on K-562 leukemia; 106% with MALME-3M melanoma; 105% in the assay on MDA-MB-231 breast. For the same compound, the growth with RXF 393 renal was 109%; with SF-268 CNS, 109%; in the assay on SF-295 CNS, 102%; in the assay on SF-539 CNS, 102%; in the assay with UACC-257 melanoma, 101%; in the assay on M14 melanoma, 103%. In addition, the growth with HCT-15 colon was 100%.

In the case of `O=C1Nc2cc(Cl)ccc2/C1=C\c1ccc(OCc2ccc([N+](=O)[O-])cc2)cc1`, the growth is 81% with NCI-H226 lung; 75.1% in the assay on NCI-H322M lung; 79.8% in the assay with HOP-62 NSCLC; 59.9% in the assay on NCI-H460 lung; 45.8% in the assay with HOP-92 NSCLC; 78% in the assay with A549/ATCC NSCLC. Besides, the growth with 786-0 renal was 51%; in the assay with COLO 205 colon it was 92.9%; with DU-145 prostate, 79.9%; in the assay with K-562 leukemia, 83.1%; with MALME-3M melanoma it was 75.1%; in the assay with MDA-MB-231 breast, 66.2%. In addition, the growth with RXF 393 renal is 64.3%; with SF-268 CNS, 86.4%; with SF-295 CNS it was 68.2%; with SF-539 CNS, 80.7%; with UACC-257 melanoma it was 89.5%; in the assay on M14 melanoma, 83.3%. The growth in the assay on HCT-15 colon was 77.8%.

In the case of `COc1cc(/C=C/C(=O)c2ccc(C(F)(F)F)cc2)ccc1Oc1nc(NCCO)nc(N2CCOCC2)n1`, the growth in the assay with NCI-H226 lung was 89.2%; with NCI-H322M lung it was 101%; in the assay on HOP-62 NSCLC, 90.2%; with NCI-H460 lung, 98.7%; with HOP-92 NSCLC it was 95%; in the assay with A549/ATCC NSCLC, 91.6%. Moreover, the growth is 100% in the assay on 786-0 renal; 108% in the assay with COLO 205 colon; 101% in the assay with DU-145 prostate; 6.49% (active) in the assay on K-562 leukemia; 85.7% in the assay on MALME-3M melanoma; 92.9% in the assay on MDA-MB-231 breast. For the same compound, the growth in the assay with RXF 393 renal is 90.8%; in the assay with SF-268 CNS, 87.3%; with SF-295 CNS, 96%; in the assay on SF-539 CNS, 98.2%; in the assay with UACC-257 melanoma it was 97.4%; with M14 melanoma, 97.6%. Also, the growth in the assay with HCT-15 colon is 70.5%.

`CC(C)NC(=O)c1cc(-c2ccc(NC(=O)Nc3ccc(N4CCOCC4)c(C(F)(F)F)c3)cc2)nc2cccnc12`: the growth is 80% in the assay with NCI-H226 lung; 91.2% in the assay on NCI-H322M lung; 43.9% in the assay on HOP-62 NSCLC; 55.2% in the assay with NCI-H460 lung; 72.3% in the assay with HOP-92 NSCLC; 62.4% in the assay with A549/ATCC NSCLC. In addition, the growth was 17% with 786-0 renal; 99.7% in the assay with COLO 205 colon; 78.9% with DU-145 prostate; 24.6% in the assay with K-562 leukemia; 68.3% with MALME-3M melanoma; 48.7% in the assay with MDA-MB-231 breast. The growth in the assay with RXF 393 renal is -9.17% (active); with SF-268 CNS, 77.5%; in the assay with SF-295 CNS it was 1.17% (active); in the assay with SF-539 CNS it was 20.9%; in the assay on UACC-257 melanoma, 94.4%; with M14 melanoma, 73.2%. Further, the growth with HCT-15 colon was 68.1%.

Consider `COc1ccc(/C=N/NC(=O)c2[nH]c3ccc(Br)cc3c2-c2ccccc2)o1`, for which the growth in the assay with NCI-H226 lung was 49.7%; in the assay on NCI-H322M lung it was 44.2%; in the assay on HOP-62 NSCLC it was 47.6%; in the assay on NCI-H460 lung, 0.221% (active); with HOP-92 NSCLC it was 33.2%; in the assay on A549/ATCC NSCLC it was 30.4%. Moreover, the growth was 13.3% in the assay with 786-0 renal; -47.8% (active) with COLO 205 colon; 20% in the assay on DU-145 prostate; 12.1% in the assay on K-562 leukemia; 51.5% with MALME-3M melanoma; -5.34% (active) with MDA-MB-231 breast. For the same compound, the growth was 50.9% in the assay with RXF 393 renal; 38.6% in the assay on SF-268 CNS; 16.6% with SF-295 CNS; -17.4% (active) in the assay on SF-539 CNS; 54.1% with UACC-257 melanoma; -1.43% (active) in the assay with M14 melanoma. For the same compound, the growth in the assay with HCT-15 colon is 10.7%.

`O=C1/C(=C/C2=Cc3ccccc3OC2)SC(=S)N1c1ccc(F)cc1`: the growth with NCI-H226 lung is 103%; in the assay on NCI-H322M lung, 97.2%; in the assay with HOP-62 NSCLC it was 101%; in the assay with NCI-H460 lung, 105%; in the assay on HOP-92 NSCLC, 99.2%; with NCI-H522 lung, 90.4%. The growth was 101% in the assay on A549/ATCC NSCLC; 96.3% in the assay on 786-0 renal; 104% with DU-145 prostate; 91% in the assay on K-562 leukemia; 101% in the assay on MALME-3M melanoma; 99% in the assay on MDA-MB-231 breast. Besides, the growth in the assay with RXF 393 renal is 106%; in the assay on SF-268 CNS it was 111%; in the assay on SF-295 CNS, 102%; in the assay with SF-539 CNS, 98.5%; with UACC-257 melanoma, 108%; in the assay on M14 melanoma, 103%. Besides, the growth with HCT-15 colon was 105%.

In the case of `O=C(O)CCCCCN1C(=O)/C(=C/c2ccc(O)c(O)c2)SC1=S`, the growth is 106% with NCI-H226 lung; 89.9% with NCI-H322M lung; 110% in the assay with HOP-62 NSCLC; 108% with NCI-H460 lung; 139% with HOP-92 NSCLC; 113% with A549/ATCC NSCLC. The growth was 105% in the assay on 786-0 renal; 125% in the assay with COLO 205 colon; 103% with DU-145 prostate; 100% in the assay with K-562 leukemia; 97.5% in the assay on MALME-3M melanoma; 91.8% with MDA-MB-231 breast. The growth was 124% in the assay on RXF 393 renal; 103% with SF-268 CNS; 99.3% in the assay on SF-295 CNS; 96% with SF-539 CNS; 108% in the assay with UACC-257 melanoma; 106% in the assay on M14 melanoma. The growth in the assay with HCT-15 colon is 101%.

Source of the values: PubChem BioAssay (NCI).
